Source: PubChem BioAssay (National Center for Advancing Translational Sciences (NCATS))
KB-3-1 cytotox – kills parental KB-3-1 adenocarcinoma cells; Potency, µM (top dose mostly 46.1 µM), usual class: cytotoxic; KB-3-1 viability, CellTiter-Glo ATP luminescence, 72 h; 1.4% of 400,000 active; also: potency is read from the fitted curve at half-maximal effect; nearly all actives have a fitted effect of over 60% in size
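Luminescent ATP read-out (CellTiter-Glo) measures survival of drug-naive KB-3-1 cells after 72 h compound exposure at 37 °C. Titration series was screened from lowest to highest concentration, with DMSO vehicle plates as background controls.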
PI4K2A inh – PI4K2A (human) kinase inhibition; Q9BTU6; activity change, negative = inhibition, % at 76.9 µM; AID 1346378; purified PI4K2A, ADP-Glo luminescence, 1 h; hits give low values; 0.13% of 420,000 active; in the data active = activity change below about -50%; inconclusive = mostly about -30% to -49%;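 also: -100% = wells without enzyme as full effect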
Target sequence (Q9BTU6 whole entry, looked up): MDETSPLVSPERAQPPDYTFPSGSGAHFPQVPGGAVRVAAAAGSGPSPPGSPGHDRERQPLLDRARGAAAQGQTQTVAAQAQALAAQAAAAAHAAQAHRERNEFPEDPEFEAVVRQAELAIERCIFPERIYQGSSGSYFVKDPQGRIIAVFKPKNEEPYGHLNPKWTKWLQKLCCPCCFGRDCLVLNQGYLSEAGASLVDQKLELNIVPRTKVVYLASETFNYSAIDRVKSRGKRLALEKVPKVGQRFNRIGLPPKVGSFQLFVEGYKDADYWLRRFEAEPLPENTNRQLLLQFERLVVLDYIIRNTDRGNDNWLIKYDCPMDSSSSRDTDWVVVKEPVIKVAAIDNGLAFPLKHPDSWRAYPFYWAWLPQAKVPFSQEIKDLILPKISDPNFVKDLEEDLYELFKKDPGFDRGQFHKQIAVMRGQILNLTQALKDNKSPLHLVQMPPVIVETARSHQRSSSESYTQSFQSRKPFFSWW
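ADP-Glo luminescence measured ADP generated by PI4K2A enzyme (4 ug/mL before mixing) with 1.2 mM PI substrate (pre-mix) and 300 microM ATP (pre-mix). Tris pH7.5 buffer with MgCl2, Triton X-100; 1 h reaction at ambient temperature.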
Nrf2 inh – Nrf2 pathway inhibition. A549 ARE-Fluc reporter, luciferase luminescence, 18-24 h. Potency, µM (doses to about 46 µM), for inactives: at the highest dose activity change, negative = inhibition, most hits filed as inhibitors. 2.1% of 360,000 active; also: potency is read from the fitted curve at half-maximal effect; nearly all actives have a fitted effect of over 60% in size
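A549 ARE_Fluc cells, 5000/well, 5% FBS OPTI-MEM; compounds in dose-response, 18-24 h at 37 °C/5% CO2; CellTiter-Fluor viability read (Ex 405/Em 525), then BugLite luciferase luminescence = Nrf2 activity.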
Giardia kill – kills Giardia lamblia | activity change, % at 7.66 µM, hits read low | AID 540267 | 0.15% of 340,000 active | Giardia lamblia trophozoite viability; in the data active = activity change below about -80%; inconclusive = between about -30% and that limit;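 also: parasites exposed to compound for two days anaerobically before the ATP read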
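Killing of trophozoites was scored by loss of ATP luminescence after a 48 hrs anaerobic exposure to compounds at 37 deg C, using 100 cells per well.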
A549 viability – A549 cytotoxicity, counter-screen for Nrf2 inhibitors. Potency, µM (top dose mostly 46 µM), inactives show top-dose activity change, negative = cytotoxicity, actives largely listed as inhibitors. A549 ARE-Fluc cells, CellTiter-Fluor viability, 18-24 h. 0.16% of 390,000 active; also: potency is read from the fitted curve at half-maximal effect
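A549 ARE-Fluc cells in 5% FBS OPTI-MEM, 5000 cells/well, rested 2 h then exposed to compounds in concentration-response for 18-24 h at 37 °C. Viability by CellTiter-Fluor fluorescence (Ex 405/Em 525) after 30 min; luciferase luminescence (BugLite, 15 min, RT) read afterwards.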
KB-V1 MDR tox – kills drug-selected multidrug resistant KB-V1 cells; KB-V1 MDR cells viability, CellTiter-Glo, 72 h; Potency, µM (titrated, usually from 46.1 µM), actives largely listed as cytotoxic; 3.4% of 400,000 active; also: potency is read from the fitted curve at half-maximal effect; nearly all actives have a fitted effect of over 60% in size
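KB-V1 MDR subline cells in DMEM (phenol-red free, 10% FBS) exposed to compounds in qHTS concentration series for 72 h at 37 degrees C. Viability read by CellTiter-Glo luminescence; concentration-effect curves fitted after normalization and correction.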
* marks the source's active call; other numbers are inactive results; i = inactive; u = inconclusive; x = no result given. Rows were chosen to be rich in hits. Some 5.7% of all compounds tested hit in one or more screens of this group. Unless noted, calls follow the shape of the dose curve; as a rule, active = well fitted curve in the direction sought with a large enough effect; inconclusive = small, poorly fitted or top-dose-only effect, or another doubt; inactive = no such curve, though single readings can be large; an effect the other way counts as inactive or inconclusive. Unless noted, % is scaled to controls: 0 for no effect and ±100 for the full control effect.

SMILES	KB-3-1 cytotox	PI4K2A inh	Nrf2 inh	Giardia kill	A549 viability	KB-V1 MDR tox
CC1CCC2(CC1)NC(=O)N(CC(=O)Nc1cccc(S(=O)(=O)N3CCCC3)c1)C2=O (stereo not drawn)	i	3	5.2µM*	-15	-1%	i
CCC(=O)N1CCN(c2ccccc2NC(=O)c2ccc([N+](=O)[O-])o2)CC1	u	-3	-3%	-90*	-10%	u
COc1cccc(CN(C)C(=O)c2ccc(OCC(=O)Nc3cccc(C(F)(F)F)c3)c(OC)c2)c1	u	-1	4.6µM*	-18	u	4.1µM*
Cc1nn(Cc2ccc(Cl)cc2Cl)c(C)c1NC(=O)c1sc2ccccc2c1Cl	i	4	-22%	-15	-9%	i
Cc1ccc(S(=O)(=O)NCCCNS(=O)(=O)c2ccccc2[N+](=O)[O-])cc1	i	-4	18µM*	-27	3%	i
CC(=O)c1ccc(OCCNS(=O)(=O)c2ccc(-n3cnnn3)c(C)c2)cc1	i	-23	5.8µM*	-11	-8%	i
CS(=O)(=O)N1CCC(Oc2cccc(C(=O)NCCCC3CCCC3)c2)CC1	u	0	26µM*	2	-12%	i
CCN1CCN(C(c2cccs2)C(C)NC(=O)c2ccccc2OC)CC1 (stereo not drawn)	i	1	16%	-17	11%	i
CCCCC/C=C\C/C=C\CCCCCCCC(=O)NC(C)c1ccccc1 (stereo not drawn)	x	0	x	x	x	x
Cc1cccc(CSc2ccc3nnc(-c4cccnc4)n3n2)c1	i	-3	5%	-22	-2%	i
COc1ccc(-c2nc(CSCC(=O)NCc3ccco3)c(C)o2)cc1	i	-1	-9%	-18	-4%	13µM*
COC[C@@H](O)[C@H]1OCc2cccc(OC)c2[C@@H]1/C=C/c1ccccc1	x	-4	x	x	x	x
O=C(NCCc1ccccc1Cl)c1cc2ccccn2n1	i	-1	u	x	-5%	i
CCCCCCCC(=O)N[C@H]1CC[C@@]23CCCN2C(=O)CCC[C@H]3[C@H]1C	x	-1	x	x	x	x
CC(=O)N1N=C(c2cccc([N+](=O)[O-])c2)OC1(C)CC(=O)Nc1ccccc1 (stereo not drawn)	i	-4	9%	16	-2%	21µM*
CCCCn1c(Oc2ccc(C(=O)OC)cc2)nc2c1c(=O)n(C)c(=O)n2C	i	-2	u	2	-18%	16µM*
O/N=C/c1ccccc1OCc1ccccc1F	i	0	14%	15	-1%	u
C=CCn1c(N2CCCCCC2)nc2c1c(=O)n(C)c(=O)n2C	i	-1	u	4	-4%	16µM*
CCCC[C@H]1C2CC(OC(=O)NCc3ccc(Cl)cc3)C(C2)[C@H]2CCCCN21 (stereo partly drawn)	x	5	x	x	x	x
Nc1nc(CCl)nc(N(c2ccccc2)c2ccccc2)n1	u	-3	u	6	-17%	16µM*
CNC(=S)N(CCc1c(C)[nH]c2ccc(C)cc12)Cc1ccco1	i	-3	-12%	-13	-3%	i
CCCC1CCC2(CCCN2CCOC(=O)Nc2ccccc2OC)CC1 (stereo not drawn)	x	6	x	x	x	x
Cn1c(=O)n(C)c2cc([N+](=O)[O-])c(N3CCN(S(=O)(=O)c4ccccc4)CC3)cc21	u	-3	u	8	8%	2.9µM*
CCc1cccc(CC)c1NC(=O)CSc1nc2ccc(N3C(=O)C4C5C=CC(C5)C4C3=O)cc2s1 (stereo not drawn)	u	-6	-20%	7	5%	2.6µM*
Cc1cccc(-c2noc(CCC(=O)NCc3ccco3)n2)c1	i	4	x	0	2%	i
SMILES	KB-3-1 cytotox	PI4K2A inh	Nrf2 inh	Giardia kill	A549 viability	KB-V1 MDR tox
COc1ccc(CN2CCN(CC(O)Cn3c4ccccc4c4ccccc43)CC2)cc1 (stereo not drawn)	u	-8	9%	4	-1%	6.5µM*
O=c1[nH]c(CSc2nc(-c3ccccc3)cs2)nc2ccccc12	i	0	u	-15	3%	u
Cc1ccc(OCCCCN2CCCCC2)c(C)c1	i	0	2%	20	3%	i
Nc1c(C(=O)N2CCCCC2)sc(=S)n1-c1ccccc1	i	0	21%	17	-6%	18µM*
Cc1ccc(/C(=N\O)c2oc3c(C)c4oc(=O)cc(C)c4cc3c2C)cc1	u	3	23µM*	-21	u	u
Cc1ccc(S(=O)(=O)N2CCOCC2)cc1NC(=O)CNCc1ccc(Cl)cc1Cl	i	3	13µM*	-17	0%	i
c1ccc(-c2nc3ccccc3[nH]2)nc1	i	-19	15%	3	-9%	i
Cc1cc(N)ncc1[N+](=O)[O-]	i	0	-4%	2	-2%	i
CN(Cc1c(F)cccc1Cl)c1nnnn1-c1ccccc1	i	6	14%	8	-13%	21µM*
C(=C\c1nccc2ccccc12)/c1ccc(N2CCOCC2)cc1	i	x	x	x	x	u
CCOc1ccc(CCNC(=O)c2ccccn2)cc1OCC	x	-2	x	x	x	x
Cc1cccn2c(=O)c(C(=O)NCCc3ccc(S(N)(=O)=O)cc3)c(O)nc12	i	1	7%	x	11%	i
CC1(C)Cc2c(sc3nc(-c4cccs4)n(N)c(=O)c23)CO1	i	8	u	-7	-14%	8.2µM*
CC(C)(C)n1ncc2c(=O)n(Cc3cccc(Cl)c3)cnc21	i	5	-18%	0	4%	i
Cc1csc(NC(=O)c2ccc(C)c(S(=O)(=O)N3CCCCC3)c2)n1	u	0	u	-14	2%	9.2µM*
Cc1ccn(-c2ccc(NC(=O)c3cccs3)cc2)n1	21µM*	-24	u	u	3%	12µM*
CCc1ccc(Sc2cc(C(=O)O)c3ccccc3n2)cc1	x	4	x	x	-1%	x
CN(Cc1ccc(F)cc1)C(=O)c1cccc(NS(=O)(=O)c2ccccc2)c1	i	5	-7%	-10	-3%	i
CCN(CC)c1nc2c(c(=O)[nH]c(=O)n2C)n1Cc1ccccc1Cl	i	0	0%	-19	-3%	u
N#CCCCc1cn(-c2cccc(-c3noc4c3C(=O)N(CC(=O)N3CCOCC3)CC4)c2)nn1	x	3	x	x	x	x
O=C(NCc1ccccc1)c1ccc2nc(-c3ccco3)c(-c3ccco3)nc2c1	i	-66*	20%	2	-2%	i
